# Rows were chosen to be rich in hits. Some 3.2% of all compounds tested hit in one or more screens of this group.
# LMP1 NFkB inh – EBV LMP1-driven NF-kappaB luciferase reporter inhibitors, primary screen, cell-based, luminescence, single point; LMP1-induced NF-kappaB luciferase reporter cells; inhibition, % at 12.5 µM; actives 0.69% (n = 350,000); AID 504558, 2011; in the data active means inhibition above about 41%; inconclusive means no clear call, values can overlap the other calls;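 further: 0% = neutral control wells and 100% = reference inhibitor control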
# EWS-Fli inh – EWS/Fli-driven NR0B1 reporter inhibitors, primary screen, A673 cells, NR0B1 luciferase, luminescence, MLPCN library | inhibition, % at 12.6 µM | actives 0.67% (n = 350,000) | AID 651661, 2012 | viability-normalised;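 active means mean inhibition of at least 50% after viability correction, with every replicate also passing that limit; inconclusive means mean reaches 50% but only one of two replicates passes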;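 further: firefly luciferase signal divided by Alamar Blue viability fluorescence both relative to DMSO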
# LGR2 antag – inhibitors of bursicon-induced LGR2 CRE-luciferase signal, primary screen, cell-based, HEK293, CRE-luciferase reporter, bursicon stimulation; Drosophila bursicon receptor LGR2 (rickets); bursicon-stimulated, 4 h; inhibition, % at 9.99 µM; actives 0.35% (n = 380,000); AID 720647, 2013;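 active means drop in luminescence signal, shown as inhibition above about 50% in the replicate tests, limit read from the data, passing the limit was not always enough; inconclusive means probably only some replicates passing the limit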;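 further: agonist challenge used bursicon conditioned medium at about half maximal strength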
# TWEAK Fn14 block – inhibitors of TWEAK-Fn14 signaling, primary screen, luciferase reporter cells, uHTS; TWEAK-stimulated Fn14 reporter cells, luciferase luminescence, 8 h; inhibition, % at 10 µM; actives 2% (n = 360,000); AID 1159606, 2016; in the data active means inhibition above about 50%
# TROY signal inh – inhibitors of TROY-driven NF-kB signaling, primary screen, Q293 LMP1-TROYcd cells, NF-kB luciferase, uHTS | actives 0.98% (n = 360,000) | AID 1347056, 2019 | inhibition, % at 10 µM | Q293 LMP1-TROYcd NF-kB luciferase reporter, 4 h;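 active means compounds whose plate-normalised and pattern-corrected inhibition of the luciferase reporter signal at the single screening dose is 50% or more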
# PAX8 inh HTS – inhibitors of PAX8-driven TPO luciferase reporter, primary screen, RMG-I cells, single concentration | SteadyGlo, 24 h | inhibition, % at 12.6 µM | actives 1.2% (n = 360,000) | AID 652154, 2013;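 active means mean replicate inhibition at least 60% with every replicate also reaching 60%; inconclusive means only one of the two criteria is met; inactive means mean below 60% and not all replicates reaching 60%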;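 further: luciferase light reporting Pax8 driven TPO promoter activity; plate controls were median of neutral control wells for no effect and mitoxantrone controls for full effect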
# Starred values were filed as active, the others as inactive; ? = inconclusive; / = no result given; ! = not confirmed by another sample.
SMILES,LMP1 NFkB inh,EWS-Fli inh,LGR2 antag,TWEAK Fn14 block,TROY signal inh,PAX8 inh HTS
CC(=O)N(C)C[C@H]1Oc2cc(C3=CCCCC3)ccc2S(=O)(=O)N([C@H](C)CO)C[C@H]1C,/,-2,11,/,/,/
COc1ccc(NC(=O)c2ccc(Cl)c(S(=O)(=O)N3CCc4ccccc4C3)c2)cn1,5,/,35,86*,53*,28
N#CC1c2ccccc2-c2ccccc2N1C(=O)c1ccccc1 (configuration not stated),12,55*,1,22,11,58
C[C@H]1CCCCO[C@H](CN(C)C(=O)NC2CCCCC2)[C@@H](C)CN([C@@H](C)CO)C(=O)c2cc(NC(=O)Nc3ccc(C(F)(F)F)cc3)ccc2O1,/,3,-6,/,/,87*
CCCNC(=O)C[C@H]1CC[C@H]2[C@@H](COc3ccc(NC(=O)c4ccno4)cc3C(=O)N2C)O1,/,5,-28,/,/,-3
CCCN1C[C@H](C)[C@H](OC)CN(C)C(=O)c2cc(NC(=O)C3CCOCC3)ccc2OC[C@H]1C,/,1,-1,/,/,/
CCOC(=O)c1c(C)[nH]c(C(=O)COC(=O)CNC(=O)C2CCCCC2)c1C,-1,/,-13,10,69*,-21
C[C@@H]1CN([C@@H](C)CO)C(=O)c2cc(NC(=O)CCC(F)(F)F)ccc2O[C@@H](C)CCCCO[C@H]1CN(C)Cc1ccc(Cl)c(Cl)c1,/,16,9,/,/,47
O=C(C1CCC1)N1C[C@@H]2[C@H](c3ccccc31)[C@@H](CO)N2S(=O)(=O)c1ccccc1,/,-4,1,/,/,4
CCOC(=O)N1C(=O)[C@](c2ccc(Cl)cc2)(C(C)C)N1C(=O)OCC,-1,-5,26,34,-3,6
CC(=O)N(C)C[C@H]1[C@H](c2ccc(-c3ccccc3F)cc2)[C@@H](CO)N1C(C)=O,/,6,-14,/,/,6
COc1ccc(OC)c(NC2c3ncccc3C(=O)N2Cc2ccco2)c1 (configuration not stated),-3,6,-20,-26,6,/
COc1cccc(CN(C)C[C@@H]2OCc3cn(nn3)CCCC(=O)N([C@@H](C)CO)C[C@H]2C)c1,/,3,-12,/,/,-2
CO[C@H]1CN(C)C(=O)c2ccc(NC(=O)C3CCCC3)cc2OC[C@H](C)N(CC2CC2)C[C@H]1C,/,-5,-17,/,/,-7
C[C@H]1CCCCO[C@@H](CN(C)C(=O)Nc2ccc(C(F)(F)F)cc2)[C@@H](C)CN([C@@H](C)CO)C(=O)c2cc(NS(=O)(=O)c3cccs3)ccc2O1,/,14,6,/,/,62*
c1ccc(CNc2nc(NCc3cccs3)nc3ccsc23)cc1,/,12,57*,8,61*,35
Cc1cc(/C=N/n2cnnc2)c(C)n1-c1ccc(OCc2ccc(Cl)cc2Cl)cc1,31,/,/,61*,77*,/
CO[C@H]1CN(C)C(=O)c2ccc(NC(=O)Nc3ccccc3F)cc2OC[C@@H](C)N(CC2CC2)C[C@H]1C,/,-1,-5,/,/,-13
CCOc1nc(N2CCCCC2)nc(-n2cc(-c3ccccc3)nn2)n1,17,/,-17,72*,/,/
C[C@@H]1CN([C@@H](C)CO)C(=O)c2cc(NC(=O)CCCCCC(=O)Nc3ccccc3N)ccc2O[C@@H]1CN(C)C(=O)Nc1ccc(C(F)(F)F)cc1,/,5,2,/,/,/
CCOC(=O)c1c(C)[nH]c(C(=O)CSc2ccccc2)c1C,-19,/,/,67*,38,/
Cc1ccc(S(=O)(=O)Nc2ccc3c(c2)C(=O)N([C@H](C)CO)C[C@@H](C)[C@@H](CN(C)Cc2ccccc2)OCCCC[C@H](C)O3)cc1,/,14,20,/,/,40
CC(C)(C)OC(=O)NCCCCCNC(=O)c1[nH]cnc1C(=O)N[C@@H](Cc1ccccc1)C(=O)OC(C)(C)C,17,/,/,-67,-3,/
C[C@@H]1CCCCO[C@@H](CN(C)S(=O)(=O)c2ccccc2)[C@H](C)CN([C@@H](C)CO)C(=O)c2cc(NC(=O)NC3CCCCC3)ccc2O1,/,3,4,/,/,10
COc1ccc2nc(SCCOC(=O)Nc3ccc(Cl)cc3)nc(C)c2c1,2,/,-4,51*,35,13
SMILES,LMP1 NFkB inh,EWS-Fli inh,LGR2 antag,TWEAK Fn14 block,TROY signal inh,PAX8 inh HTS
O=C1/C(=C/c2ccc(N3CCOCC3)o2)SC(=Nc2ccccc2)N1CCc1c[nH]c2ccccc12,15,/,/,90*,17,/
C[C@@H]1CN([C@@H](C)CO)C(=O)c2cc(NC(=O)C3CC3)ccc2O[C@H]1CN(C)Cc1ccc2c(c1)OCO2,/,-6,-6,/,/,-20
C[C@H](CO)N1C[C@H](C)[C@H](CN(C)Cc2ccc(C(=O)O)cc2)Oc2ccc(NC(=O)Cc3ccccc3)cc2C1=O,/,/,19,/,/,-12
Cc1cc(C)c(O)c(-c2cc(C(=O)Nc3ccc(S(=O)(=O)N4CCOCC4)cc3)[nH]n2)c1,7,/,/,63*,70*,/
CCOC(=O)N1C(=O)[C@@](c2ccc(Cl)cc2)(C(C)C)N1C(=O)OCC,-3,10,?,76*,36,69*
CN(C)C(=O)c1cccc(-c2ccc3c(c2)[C@H]2[C@H](CCN2Cc2nccs2)[C@H](CO)N3)c1,/,-15,-1,/,/,5
CO[C@H]1CN(C)C(=O)c2ccc(NC(=O)Nc3ccc(Cl)c(Cl)c3)cc2OC[C@H](C)NC[C@@H]1C,/,69*,22,/,/,30
COc1cc(OC)c(-c2c3cc(O)c(=O)cc-3oc3cc(O)c(O)cc23)cc1OC,22,-8,25,62*,8,4
Nc1nc(Nc2ccccc2)sc1C(=O)c1ccccc1,-59,-125,71*,62*,20,-67
CCc1ccc(Nc2n[n+](-c3ccccc3)c(-c3cc(OC)c(OC)cc3Br)s2)cc1,5,22,1,-24,-4,11
Cc1ccc(Cn2cc(SCC(=O)Nc3nccs3)c3ccccc32)cc1,-27,-51,-19,-55,-38,-73
COCC(C)n1c(-c2ccc3c(c2)NC(=O)CO3)csc1=Nc1ccc(OC(F)F)cc1 (configuration not stated),16,26,6,63*!,52*!,43
COCC(=O)Nc1ccc2c(c1)C(=O)N(C)C[C@@H](OC)[C@@H](C)CN[C@H](C)CO2,/,5,8,/,/,-3
O=C(C1CC(Cl)CN1S(=O)(=O)c1ccc(Cl)cc1)N1CCOCC1 (configuration not stated),-4,10,-10,4,-22,13
